In ChEMBL document CHEMBL1157539, “Thousands of chemical starting points for antimalarial lead identification” (Nature, 2010) one finds Inhibition data, which are given here for 29 molecules.

Each structure is given as a SMILES string.

Format in all cases: functional
Assay [1] concerns Plasmodium falciparum. The experiment in a line: GSK_TCMDC: Inhibition of Plasmodium falciparum 3D7 in whole red blood cells, using parasite LDH activity as an index of growth. Test compounds present at 2uM.
Assay [2] concerns Plasmodium falciparum. The experiment in a line: GSK_TCMDC: Inhibition of Plasmodium falciparum Dd2 in whole red blood cells, using parasite LDH activity as an index of growth. Test compounds present at 2uM.
The next assay relates to HepG2. The experiment in a line: GSK_TCMDC: Percent inhibition of human HepG2 cell line. Test compounds present at 10uM.

Take `Cc1ccoc1C(=O)Nc1cccc(-c2cccc(-c3nc4cc(C(F)(F)F)ccc4[nH]3)c2)c1`: the Inhibition (commonly the percentage by which the read-out fell short of the control) with Plasmodium falciparum [1] turned out to be 98%; in the assay with Plasmodium falciparum [2] it was 37%; in the assay on HepG2, 39%.
Turning to `O=C(O)C(F)(F)F.O=S(=O)(NCCN1CCCC1)c1ccc(-c2cccc(CNCc3ccc(F)cc3)c2)s1`, the Inhibition amounted to 99% in the assay with Plasmodium falciparum [1], 50% in the assay on Plasmodium falciparum [2] and 48% in the assay on HepG2.
For `COc1cc(OC)cc(C(=O)Nc2ccc(Nc3nc(C)cc(N(C)C)n3)cc2)c1` the same measures were 100%, 90% and 11%.
For `COc1cc(F)c2ncc(Cl)c(C(O)CN3CCC(NC(=O)c4ccc5c(n4)NC(=O)CO5)CC3)c2c1.Cl` (configuration not stated), in that order: 100%, 100% and 22%.
For `Cc1cccc(CNc2nc(C)cc(N[C@@H](Cc3ccccc3)C(=O)NCCc3ccccc3)n2)c1.O=C(O)C(F)(F)F` the same measures were 99%, 85% and 24%.
In the case of `CCNc1cc(CC)nc(Nc2ccc(C)cc2)n1`, the Inhibition in the assay with Plasmodium falciparum [1] is recorded as 100%; in the assay on Plasmodium falciparum [2], 24%; in the assay on HepG2, 22%.
For `COc1ccc(-c2cccc(NC(=O)c3cccc(Cl)c3)c2)cc1CN(C)CCN(C)C.O=C(O)C(F)(F)F` the same measures were 100%, 73% and 32%.
For `CN(C)CCNc1ncnc2c1[nH]c1ccc(Br)cc12` the same measures were 100%, 7% and 2%.
As to `Cc1ccc(S(=O)(=O)N2CCN(C(=O)c3cc(-c4ccccc4)n[nH]3)CC2)cc1`, the Inhibition is reported as 91% in the assay on Plasmodium falciparum [1], 88% with Plasmodium falciparum [2] and 0% with HepG2.
For the molecule `CN1CCCC1CNS(=O)(=O)c1ccc(C(=O)NCC2CC2)cc1.O=C(O)C(F)(F)F` (configuration not stated), the Inhibition is recorded as 91% in the assay on Plasmodium falciparum [1], 0% in the assay with Plasmodium falciparum [2] and 17% in the assay with HepG2.
For `CCCNCc1ccc(-c2ccc(CN(CC3CCCO3)C(=O)COc3ccccc3Cl)cc2)nc1.O=C(O)C(F)(F)F` (configuration not stated), in that order: 89%, 11% and 5%.
Turning to `COc1ccc(OCCCON)cc1.Cl`, the figures for the Inhibition with Plasmodium falciparum [1], with Plasmodium falciparum [2] and with HepG2 were 98%, 0% and 3%, respectively.
For `O=C(/C=C/c1ccc(Cl)c(Cl)c1)NCCCCCN1CCCC(CCCNC(=O)Nc2ccc(C(F)(F)F)cc2)C1` (configuration not stated) the same measures were 100%, 48% and 58%.
For `CC(C)C[C@@H](/C=N/N1CCOC1=O)NC(=O)[C@H](CC(C)C)NC(=O)c1ccc(OCCN2CCOCC2)cc1`, in that order: 92%, 87% and 5%.
For `Cc1cccc(N2CCN(C3CCC(NC(=O)c4cc5ccccc5[nH]4)CC3)CC2)c1C` (configuration not stated) the same measures were 100%, 21% and 49%.
Take `C(=N\Nc1nccc2sc(-c3cccnc3)cc12)/c1ccncc1`: the Inhibition in the assay with Plasmodium falciparum [1] stood at 100%; in the assay on Plasmodium falciparum [2] it was 94%; with HepG2, 65%.
For `Cc1ccc(O)cc1Nc1ccnc2cc(-c3nccs3)ccc12.Cl` the same measures were 100%, 83% and 63%.
For `Cc1cc(C)c2c(c1)C(=NO)CCN2` the same measures were 94%, 2% and 2%.
For `COc1ccc2nccc([C@@H](O)CN3CCC(NCc4ccc5c(c4)NC(=O)CS5)CC3)c2c1.O=C(O)C(=O)O`, in that order: 100%, 36% and 0%.
In the case of `N#Cc1cc(C(=O)c2cc(Br)ccc2O)cn(-c2cc(Cl)cc(Cl)c2)c1=O`, the Inhibition in the assay on Plasmodium falciparum [1] was 98%; in the assay on Plasmodium falciparum [2], 35%; in the assay on HepG2 it was 42%.
For `CC(C)c1nc2c(N)nc(N)nc2nc1N`, in that order: 84%, 0% and 64%.
Consider `COc1ccc2nccc([C@@H](O)CN3CCC(NCc4cc5ccccc5cn4)CC3)c2n1.O=C(O)C(=O)O`, for which the Inhibition in the assay with Plasmodium falciparum [1] worked out at 93%; with Plasmodium falciparum [2], 14%; in the assay with HepG2, 3%.
For `CCCOc1c(CCNCCCCNCCc2ccc3ccccc3c2OCCC)ccc2ccccc12.CS(=O)(=O)O`, the Inhibition is on record as 100% with Plasmodium falciparum [1], 78% with Plasmodium falciparum [2] and 100% in the assay on HepG2.
With `CCOc1cc(C)ccc1N(C1CCN(CCCCNC(=O)c2ccc(-c3ccc(C(F)(F)F)cc3)cc2)CC1)S(=O)(=O)c1ccccc1`, the Inhibition came to 88% in the assay with Plasmodium falciparum [1], 85% in the assay with Plasmodium falciparum [2] and 14% with HepG2.
For `COc1ccc(-c2cnc3ccc(NCc4ccc(F)cc4)nn23)cc1OC` the same measures were 97%, 99% and 35%.
For `Cc1cccc(C(=O)Nc2ccnc(N(C)CCCN(C)Cc3cccc(O)c3)c2)c1.O=C(O)C(F)(F)F` the same measures were 94%, 71% and 27%.
For `COC(=O)COc1cc(C(=O)NCCCCN2CCC(c3ccc4c(c3OC)CCCC4)CC2)ccc1-c1ccc(Cl)cc1`, in that order: 97%, 21% and 32%.
On to `c1ccc(CN2CCCN(c3ccc4c(c3)CCN(Cc3ccc(-c5ncc[nH]5)cc3)CC4)CC2)cc1`, for which the Inhibition with Plasmodium falciparum [1] is reported as 100%; in the assay on Plasmodium falciparum [2], 73%; in the assay with HepG2, 6%.
With `O=c1nc(NCCCCCN2CCC(c3c[nH]c4ccccc34)CC2)[nH]cc1Cc1ccc(Cl)c(Cl)c1`, the Inhibition was found to be 94% in the assay with Plasmodium falciparum [1], 8% in the assay with Plasmodium falciparum [2] and 21% in the assay with HepG2.
